Records with an inconclusive call do not appear. Entries that show only a call come without a potency. Values without a mark were called inactive. The source made the active and inactive calls. Calls come from the whole dose curve; as a rule, active = well fitted curve in the direction sought with a large enough effect; inconclusive = small, poorly fitted or top-dose-only effect, or another doubt; inactive = no such curve, though single readings can be large; an effect the other way counts as inactive or inconclusive.
What was measured:
[1] = biological target: Rap guanine nucleotide exchange factor 3 (Homo sapiens) (UniProt O95398); test: Confirmatory qHTS for antagonist of cAMP-regulated guanine nucleotide exchange factor 3 (EPAC1) (AID 1645880); conditions: EPAC1 Rap1B-BODIPY-GDP exchange, fluorescence; activity, negative = inhibition: at 115 µM (top of the series); note: nearly all actives have a fitted effect of over 55% in size
How it was run: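 Released BODIPY-GDP fluoresces less than Rap1-bound BODIPY-GDP; the signal is followed at 480/540 nm at 5-min intervals over 30 min, after 5 min at room temperature. Reactions contain 100 nM EPAC1, 250 nM RAP1B-BODIPY-GDP and 50 uM GDP; results are normalized to ATA and DMSO.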

[2] = biological target: Rap guanine nucleotide exchange factor 3 (Homo sapiens) (UniProt O95398); test: Confirmatory qHTS for agonist of cAMP-regulated guanine nucleotide exchange factor 3 (EPAC1) (AID 1645881); note: nearly all actives have a fitted effect of over 75% in size;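 for activation: EPAC1 catalysed release of BODIPY-GDP from Rap1B seen as fluorescence loss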
[3] = biological target: Rap guanine nucleotide exchange factor 4 (Homo sapiens) (UniProt Q8WZA2); test: Confirmatory qHTS for agonist of cAMP-regulated guanine nucleotide exchange factor 4 (EPAC2) (AID 1645884);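 note: nucleotide exchange releases bodipy-GDP from Rap1 and this lowers its fluorescence; nearly all actives have a fitted effect of over 65% in size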
[4] = biological target: Rap guanine nucleotide exchange factor 4 (Homo sapiens) (UniProt Q8WZA2); test: Confirmatory qHTS for antagonist of cAMP-regulated guanine nucleotide exchange factor 4 (EPAC2) (AID 1645885); note: nearly all actives have a fitted effect of over 25% in size
[5] = biological target: Rap guanine nucleotide exchange factor 3 (Homo sapiens) (UniProt O95398); test: Counterscreen qHTS for agonist of cAMP-regulated guanine nucleotide exchange factor 3 (EPAC1) (AID 1645889); note: nearly all actives have a fitted effect of over 40% in size
How it was run: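 Measured: fluorescence of BODIPY-GDP bound to Rap1B, which falls as exchange proceeds. Conditions include 50 uM competing GDP, 5 and 30 min reads, and a later cAMP challenge for antagonist detection.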
Potency is the fitted concentration of half-maximal effect.

Rap guanine nucleotide exchange factor 4 (Homo sapiens), sequence (Q8WZA2 whole entry, looked up): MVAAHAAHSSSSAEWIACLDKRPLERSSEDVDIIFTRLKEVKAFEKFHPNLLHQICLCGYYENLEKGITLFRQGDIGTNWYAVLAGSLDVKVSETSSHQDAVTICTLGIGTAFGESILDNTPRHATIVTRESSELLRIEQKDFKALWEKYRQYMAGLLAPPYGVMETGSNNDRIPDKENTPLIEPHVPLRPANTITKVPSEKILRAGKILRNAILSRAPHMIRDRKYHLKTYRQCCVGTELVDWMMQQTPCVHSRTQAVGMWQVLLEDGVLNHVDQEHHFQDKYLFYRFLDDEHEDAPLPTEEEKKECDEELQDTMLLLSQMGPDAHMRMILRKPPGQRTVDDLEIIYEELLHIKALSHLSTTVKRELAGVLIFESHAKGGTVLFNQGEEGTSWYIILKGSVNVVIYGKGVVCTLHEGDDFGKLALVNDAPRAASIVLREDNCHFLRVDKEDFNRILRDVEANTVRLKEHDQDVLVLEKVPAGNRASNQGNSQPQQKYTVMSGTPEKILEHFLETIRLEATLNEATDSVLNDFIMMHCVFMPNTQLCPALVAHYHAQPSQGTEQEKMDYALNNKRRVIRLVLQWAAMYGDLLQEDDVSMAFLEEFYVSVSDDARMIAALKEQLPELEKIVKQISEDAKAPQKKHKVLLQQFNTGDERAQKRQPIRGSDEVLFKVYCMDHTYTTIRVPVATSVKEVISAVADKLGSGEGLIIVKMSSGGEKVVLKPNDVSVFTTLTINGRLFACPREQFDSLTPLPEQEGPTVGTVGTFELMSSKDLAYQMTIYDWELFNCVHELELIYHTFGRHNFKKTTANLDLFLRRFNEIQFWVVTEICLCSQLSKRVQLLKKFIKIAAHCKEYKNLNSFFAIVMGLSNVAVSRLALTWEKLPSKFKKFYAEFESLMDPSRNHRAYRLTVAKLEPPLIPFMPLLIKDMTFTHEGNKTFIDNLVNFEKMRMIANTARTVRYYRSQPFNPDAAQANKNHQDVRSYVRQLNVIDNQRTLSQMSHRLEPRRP
Rap guanine nucleotide exchange factor 3 (Homo sapiens), sequence (O95398 whole entry, looked up): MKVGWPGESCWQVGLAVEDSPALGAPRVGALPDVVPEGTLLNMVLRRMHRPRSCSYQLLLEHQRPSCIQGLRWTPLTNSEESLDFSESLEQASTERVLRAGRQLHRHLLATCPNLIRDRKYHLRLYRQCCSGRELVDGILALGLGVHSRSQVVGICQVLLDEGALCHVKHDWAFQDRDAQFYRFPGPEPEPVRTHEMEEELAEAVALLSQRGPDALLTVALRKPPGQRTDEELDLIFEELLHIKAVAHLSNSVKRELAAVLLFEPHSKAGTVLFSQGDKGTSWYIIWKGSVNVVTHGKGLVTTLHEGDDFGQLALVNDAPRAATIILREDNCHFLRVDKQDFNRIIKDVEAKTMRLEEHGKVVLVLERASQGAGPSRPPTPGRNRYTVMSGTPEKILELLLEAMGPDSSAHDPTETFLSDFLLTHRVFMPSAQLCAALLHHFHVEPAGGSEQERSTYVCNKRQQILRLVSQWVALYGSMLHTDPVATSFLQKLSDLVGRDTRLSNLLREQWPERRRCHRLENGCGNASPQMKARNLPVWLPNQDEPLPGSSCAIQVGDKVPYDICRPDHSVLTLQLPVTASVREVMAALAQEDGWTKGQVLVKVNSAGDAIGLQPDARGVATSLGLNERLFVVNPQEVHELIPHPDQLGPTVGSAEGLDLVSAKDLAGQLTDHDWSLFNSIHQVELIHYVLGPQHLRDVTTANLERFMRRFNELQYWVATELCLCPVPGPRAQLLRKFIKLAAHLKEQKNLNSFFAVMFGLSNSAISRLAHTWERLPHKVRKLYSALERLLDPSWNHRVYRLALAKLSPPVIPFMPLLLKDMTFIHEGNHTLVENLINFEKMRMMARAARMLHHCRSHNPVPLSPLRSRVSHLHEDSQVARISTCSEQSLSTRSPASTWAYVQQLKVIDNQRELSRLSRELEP

| SMILES | Potency [1] | Potency [2] | Potency [3] | Potency [4] | Potency [5] | activation [3] | activation [5] |
| --- | --- | --- | --- | --- | --- | --- | --- |
| CC(C)CC1C(=O)N(Cc2cn(Cc3ccco3)nn2)CCS(=O)(=O)N1Cc1ccc(-c2ccc(F)cc2)cc1 (stereo not given) | 84.9 µM (active) | inactive | inactive | 21.3 µM (active) | inactive | – | – |
| Cc1ccc(CNC(=O)c2ccc3c(c2)nc(C)n3-c2cccc(F)c2)cc1 | inactive | inactive | inactive | inactive | inactive | – | – |
| CCc1ccc([C@@H]2CC=C(C(=O)O)[C@H](c3ccc(C(C)(C)C)cc3)N2S(=O)(=O)c2ccc(C)cc2)cc1 | 37.9 µM (active) | inactive | inactive | 37.9 µM (active) | inactive | – | – |
| COc1ccccc1CNC(=O)C1(C)CCN1Cc1ccc(OC(F)(F)F)cc1 (stereo not given) | 67.5 µM (active) | inactive | inactive | 53.6 µM (active) | inactive | – | – |
| CCOc1cc(/C=C(\C#N)C(=O)Nc2cccc(C(=O)O)c2)cc(Br)c1OC(=O)c1ccc(OC)cc1 | 42.6 µM (active) | inactive | inactive | 12 µM (active) | inactive | – | – |
| CCOC(=O)c1c(-c2ccc(-c3ccccc3)cc2)csc1NC(=O)CCC(=O)O | 42.6 µM (active) | inactive | inactive | inactive | inactive | – | – |
| Cc1csc(N=Nc2ccc(N(C)C)cc2)[n+]1[O-] | 67.5 µM (active) | inactive | inactive | 37.9 µM (active) | inactive | – | – |
| CC(=O)Nc1cccc(/C(C)=N/Nc2ccc(S(=O)(=O)Nc3ccccc3C(=O)O)cc2[N+](=O)[O-])c1 | 21.3 µM (active) | inactive | inactive | inactive | inactive | – | – |
| O=C1OC(c2ccccc2)Sc2ccccc21 (stereo not given) | inactive | inactive | – | inactive | – | 4.47% [at 17.1 µM, percent relative to cAMP agonist control] | -3.76% [at 30.8 µM] |
| O=C(CSc1nnnn1-c1ccccc1)Nc1ccc(Cl)cn1 | inactive | inactive | inactive | inactive | inactive | – | – |
| Cc1ccc2oc(=O)n(CCCOc3ccccc3Cl)c2c1 | inactive | inactive | inactive | inactive | inactive | – | – |
| COc1cc(OC)c(-c2c3cc(O)c(=O)cc-3oc3cc(O)c(O)cc23)cc1OC | inactive | 89.1 µM (active) | 100 µM (active) | inactive | 70.8 µM (active) | – | – |
| CCCCCn1c(CCNC(=O)c2cccc(C)c2)nc2ccccc21 | inactive | inactive | inactive | inactive | inactive | – | – |
| O=C(O)CN1C(=O)/C(=C\c2ccccc2OCc2ccc(Cl)cc2)SC1=S | 37.9 µM (active) | inactive | inactive | 42.6 µM (active) | inactive | – | – |
| COc1ccc(C(CC(=O)N2CCCC2)c2ccc(F)cc2)cc1 (stereo not given) | inactive | inactive | – | inactive | – | 0% [at 17.1 µM, percent relative to cAMP agonist control] | 0.37% [at 30.8 µM] |
| O=C1NC(=S)S/C1=C\C=C\c1ccc([N+](=O)[O-])o1 | 8.49 µM (active) | inactive | inactive | inactive | inactive | – | – |
| COc1cc(C(=O)NCC(=O)N/N=C(\C)Cc2ccccc2)cc(OC)c1OC | inactive | inactive | inactive | inactive | inactive | – | – |
| Cn1/c(=N\NC(=O)C2CCCCC2)sc2ccccc21 | inactive | inactive | inactive | inactive | inactive | – | – |
| Cc1ccc([N+](=O)[O-])cc1S(=O)(=O)N1CCC(C)CC1 | inactive | inactive | inactive | inactive | inactive | – | – |
| Nc1ncc(Br)cc1S(=O)(=O)Nc1cc(C(F)(F)F)cc(C(F)(F)F)c1 | 75.7 µM (active) | inactive | inactive | inactive | inactive | – | – |
| CC(C)(C)OC(=O)N1CCN(C(=O)c2[nH]c(C(F)(F)F)nc2-c2ccccc2)CC1 | inactive | inactive | inactive | inactive | inactive | – | – |
| CCOC(=O)N1c2ccccc2Sc2ccccc21 | inactive | inactive | – | inactive | – | 4.1% [at 17.1 µM, percent relative to cAMP agonist control] | 15.6% [at 30.8 µM] |
| O=C(CSc1n[nH]c(-c2ccccc2)n1)c1ccc(O)c(O)c1 | 42.6 µM (active) | inactive | inactive | inactive | inactive | – | – |
| CCN1CCc2c(sc(NC(=O)c3ccc(S(=O)(=O)N4CCCCCC4)cc3)c2C(=O)NC)C1 | inactive | inactive | inactive | inactive | inactive | – | – |
| COc1cc(CN2CCN(C(=O)CC(C)C)CC2)c([N+](=O)[O-])cc1OC | inactive | inactive | – | inactive | – | 2.13% [at 17.1 µM, percent relative to cAMP agonist control] | 8.51% [at 30.8 µM] |

— PubChem BioAssay (NCATS)
